# Source: PubChem BioAssay (NCATS)
# Several values for one entry are separate records, joined by “and”; a condition that tells them apart may be missing. Identical values can stand only once. Results filed as inconclusive are left out. Where a call stands in place of a potency, no number is given. A number with no mark means an inactive call. Activity calls are given as the source filed them. The call rests on the fitted dose curve; in most records, active means well fitted inhibition curve with a large enough effect; inconclusive means small, poorly fitted or top-dose-only effect; inactive means flat fitted curve, though single readings scatter.
# What was measured:
# [1] = system: CRL-7250; assay: Cytotoxic Profiling of Annotated Libraries Using Quantitative High-Throughput Screening (AID 1296008); conditions: Five cell lines viability, CellTiter-Glo ATP luminescence, 48-72 h; max response: hits give low values; further: potency means the concentration at half of the fitted maximal effect
# In short: (§1)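 Compounds were pin-transferred onto cells and incubated 48 or 72 hr at 37 degree Celsius, 95% humidity. CellTiter-Glo was added, plates sat 10 min at room temperature, then ATP-coupled luminescence was imaged as the viability read-out.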
# [2] = system: HEK293; assay: as above; conditions: Five cell lines viability, CellTiter-Glo ATP luminescence, 48-72 h; max response: hits give low values
# In short: as §1
# [3] = system: HaCat; assay: as above; conditions: Five cell lines viability, CellTiter-Glo ATP luminescence, 48-72 h; max response: hits give low values
# In short: as §1
# [4] = system: KB-3-1; assay: as above; conditions: Five cell lines viability, CellTiter-Glo ATP luminescence, 48-72 h; max response: hits give low values
# In short: as §1
# [5] = system: NIH3T3; assay: as above; conditions: Five cell lines viability, CellTiter-Glo ATP luminescence, 48-72 h; max response: hits give low values
# In short: as §1
# [6] = system: HACAT; assay: qHTS assay to identify novel small-molecules to repurpose for Merkel cell carcinoma treatment (AID 1296009); conditions: MCC and control cell lines, CellTiter-Glo viability, 72 h
# In short: (§2)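 qHTS format: cells treated with library compounds in DMSO across 8 (NPC) or 11 (MIPE) concentrations. Readout after 72 hr at 37 degree celsius was CellTiter-Glo luminescence.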
# [7] = system: HEK293T; assay: as above; conditions: MCC and control cell lines, CellTiter-Glo viability, 72 h; series mostly up to 44.8 µM
# In short: as §2
# [8] = at 44.8 µM (top of the series) unless noted
# Further: nearly all actives have a fitted effect of over 60% in size.
compound,measurement,setting,value
Cc1cccc(-c2[nH]c(CNc3ccccc3F)nc2-c2ccc3ncnn3c2)n1,outcome,[1],inactive
same,outcome,[2],inactive
same,outcome,[3],inactive
same,max response,[4],6.62%
same,Potency,[5],7.31 µM (active)
same,outcome,[6]; [8],inactive
same,Potency,[7],inactive
CCC(CC)n1ccc2c(C(=O)NCc3c(C)cc(C)[nH]c3=O)cc(C#N)cc21,max response,[1],-1.01%
same,outcome,[2],inactive
same,outcome,[3],inactive
same,max response,[4],2.42%
same,max response,[5],-0.643%
same,outcome,[6]; [8],inactive
same,Potency,[7],inactive
C[C@@H]1O[C@@H](OC[C@H]2O[C@@H](OCCc3ccccc3)[C@H](O)[C@@H](O)[C@@H]2O)[C@H](O)[C@H](O)[C@H]1O,max response,[1],-0.537%
same,outcome,[2],inactive
same,outcome,[3],inactive
same,outcome,[4],inactive
same,max response,[5],4.11%
same,outcome,[6]; [8],inactive [at 17.4 µM]
same,Potency,[7],inactive
C=C1C(=O)OC2CC(C)=C(C(C)CCCO[C@@H]3O[C@H](CO)[C@@H](O)[C@H](O)[C@H]3O)C(O)C12 (stereo partly specified),max response,[1],-0.682%
same,outcome,[2],inactive
same,outcome,[3],inactive
same,outcome,[4],inactive
same,outcome,[5],inactive
same,outcome,[6]; [8],inactive [at 17.4 µM]
same,Potency,[7],inactive
COCCCNCC1COc2ccccc2O1 (stereo unspecified),max response,[1],1.45%
same,outcome,[2],inactive
same,outcome,[3],inactive
same,max response,[4],6.68%
same,max response,[5],4.14%
same,outcome,[6]; [8],inactive
same,Potency,[7],inactive
CC(C)c1ccc(CC(=O)N2CCC[C@@H](c3cccc(OC(C)(C)C(=O)O)c3)C2)cc1,max response,[1],-8.91%
same,outcome,[2],inactive
same,outcome,[3],inactive
same,outcome,[4],inactive
same,max response,[5],-2.06%
same,outcome,[6]; [8],inactive
same,Potency,[7],inactive
C=CC(C)(O)CC/C=C(\C)C(=O)OC1CC2(C(=O)O)CCC3(C)C(=CCC4C5(C)CCC(OC6OC(COC7OCC(O)C(O)C7O)C(O)C(OC7OCC(O)C(O)C7O)C6OC6OC(CO)C(O)C(O)C6OC6OCC(O)C(O)C6O)C(C)(C)C5CCC43C)C2CC1(C)C (stereo unspecified),max response,[1],0.69%
same,outcome,[2],inactive
same,outcome,[3],inactive
same,outcome,[4],inactive
same,max response,[5],1.8%
same,outcome,[6]; [8],inactive [at 9.27 µM]
same,outcome,[7],inactive [at 9.27 µM]
FC(F)(F)c1cc(C(F)(F)F)c2ccc3nc(-c4nnco4)cn3c2n1,outcome,[1],inactive
same,outcome,[2],inactive
same,outcome,[3],inactive
same,max response,[4],-10%
same,outcome,[5],inactive
same,outcome,[6]; [8],inactive
same,Potency,[7],inactive
CC(C)(O)CNc1nc(Nc2ccnc(C(F)(F)F)c2)nc(-c2cccc(C(F)(F)F)n2)n1,max response,[1],-2.34% and 1.41%
same,Potency,[2],14.8 µM (active)
same,outcome,[3],inactive
same,max response,[4],4.85%
same,max response,[5],3.44% and -5.61%
same,outcome,[6]; at 17.4 µM (top of the series),inactive
same,outcome,[6]; at 44.8 µM (top of the series),inactive
CC1(C)CCC[C@@]2(C)[C@H]1[C@H](O)C=C1COC(=O)[C@@]12O,outcome,[1],inactive
same,outcome,[2],inactive
same,outcome,[3],inactive
same,max response,[4],4.4%
same,max response,[5],2.05%
same,outcome,[6]; [8],inactive
same,Potency,[7],inactive
COc1cc([C@H]2OC[C@]3(OC(C)=O)[C@@H](c4ccc(O[C@@H]5O[C@H](CO)[C@@H](O)[C@H](O)[C@H]5O)c(OC)c4)OC[C@H]23)ccc1O,outcome,[1],inactive
same,outcome,[2],inactive
same,outcome,[3],inactive
same,outcome,[4],inactive
same,max response,[5],4.83%
same,outcome,[6]; [8],inactive [at 17.4 µM]
same,Potency,[7],inactive
COC(=O)[C@H](CC1C=NC=N1)NCC12CC3CC(CC(C3)C1)C2 (stereo partly specified),max response,[1],-3.43%
same,outcome,[2],inactive
same,outcome,[3],inactive
same,max response,[4],1.43%
same,outcome,[5],inactive
same,outcome,[6]; [8],inactive
same,Potency,[7],inactive
Cc1cn2c(N)c(Cl)cc(C(=O)NCC3CCN(CC(C)C)CC3)c2n1,max response,[1],-6.05%
same,outcome,[2],inactive
same,outcome,[3],inactive
same,max response,[4],-3.78%
same,outcome,[5],inactive
same,outcome,[6]; [8],inactive
same,Potency,[7],inactive
COC(=O)c1ccc(O[C@@H]2O[C@H](CO)[C@@H](O)[C@H](O)[C@H]2O)c(OC)c1,max response,[1],-0.304%
same,outcome,[2],inactive
same,outcome,[3],inactive
same,max response,[4],4.82%
same,outcome,[5],inactive
same,outcome,[6]; [8],inactive
same,Potency,[7],inactive
CCCCS(=O)(=O)Nc1ncnc(OCCOc2ncc(Br)cn2)c1-c1ccc(Br)cc1,max response,[1],-8.77%
same,outcome,[2],inactive
same,outcome,[3],inactive
same,outcome,[4],inactive
same,max response,[5],1.6%
same,outcome,[6]; [8],inactive
same,Potency,[7],inactive
C=C1CC[C@H]2[C@@H](/C=C(\C)C(=O)[C@@]3(OC(C)=O)C[C@H](C)[C@H](OC(C)=O)[C@@H]3[C@H]1OC(C)=O)C2(C)C,outcome,[1],inactive
same,outcome,[2],inactive
same,outcome,[3],inactive
same,outcome,[4],inactive
same,outcome,[5],inactive
same,outcome,[6]; [8],inactive [at 17.4 µM]
same,Potency,[7],inactive
O=C(/C=C/c1ccc(O)cc1)OC[C@H]1O[C@@H](OC(=O)/C=C/c2ccccc2)[C@H](O)[C@@H](O)[C@@H]1O,outcome,[1],inactive
same,outcome,[2],inactive
same,outcome,[3],inactive
same,max response,[4],-1.64%
same,outcome,[5],inactive
same,outcome,[6]; [8],inactive [at 17.4 µM]
same,Potency,[7],inactive
C[C@@H]1C(=O)O[C@H]2CC34[C@H]5C[C@@H](C(C)(C)C)C36[C@@H](OC(=O)[C@@H]6O)OC4(C(=O)O5)[C@]21O (stereo partly specified),max response,[1],-2.58%
same,outcome,[2],inactive
same,outcome,[3],inactive
same,max response,[4],9.69%
same,max response,[5],4.14%
same,outcome,[6]; [8],inactive
same,Potency,[7],inactive
